Assay results: PubChem BioAssay (Tox21)
Records with an inconclusive call do not appear. Active and inactive are the calls of the source. Unless noted, calls come from the whole dose curve; as a rule, active = well fitted curve in the direction sought with a large enough effect in the repeat runs; inconclusive = weak or mixed curves; inactive = no such curve, though single readings can be large; an effect the other way counts as inactive or inconclusive.

Columns and labels:
[1] = qHTS assay to identify small molecule antagonists of the androgen receptor (AR) signaling pathway using the MDA cell line in the presence of 0.5 nM R1881 - cell viability counter screen (AID 1259242); note: nearly all actives have a fitted effect of over 45% in size; note: potency is the fitted concentration of half-maximal effect
Method in brief: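 MDA-kb2 cells (human breast carcinoma, stably carrying MMTV-luciferase reporter) were exposed to compounds with 0.5 nM R1881 (final) for 16 hr at 37C, 0% CO2; viability then read as live-cell protease fluorescence (CellTiter-Fluor, 30 min) in the same wells.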

[2] = molecular target: Estrogen receptor (Homo sapiens) (UniProt P03372); experiment: qHTS assay to identify small molecule antagonists of the estrogen receptor alpha (ER-alpha) signaling pathway using the BG1 cell line in the presence of 0.1 nM 17-beta-estradiol (AID 1259244); note: nearly all actives have a fitted effect of over 50% in size; note: potency is the fitted concentration of half-maximal effect
Chain of Estrogen receptor (Homo sapiens) (P03372 whole entry, looked up): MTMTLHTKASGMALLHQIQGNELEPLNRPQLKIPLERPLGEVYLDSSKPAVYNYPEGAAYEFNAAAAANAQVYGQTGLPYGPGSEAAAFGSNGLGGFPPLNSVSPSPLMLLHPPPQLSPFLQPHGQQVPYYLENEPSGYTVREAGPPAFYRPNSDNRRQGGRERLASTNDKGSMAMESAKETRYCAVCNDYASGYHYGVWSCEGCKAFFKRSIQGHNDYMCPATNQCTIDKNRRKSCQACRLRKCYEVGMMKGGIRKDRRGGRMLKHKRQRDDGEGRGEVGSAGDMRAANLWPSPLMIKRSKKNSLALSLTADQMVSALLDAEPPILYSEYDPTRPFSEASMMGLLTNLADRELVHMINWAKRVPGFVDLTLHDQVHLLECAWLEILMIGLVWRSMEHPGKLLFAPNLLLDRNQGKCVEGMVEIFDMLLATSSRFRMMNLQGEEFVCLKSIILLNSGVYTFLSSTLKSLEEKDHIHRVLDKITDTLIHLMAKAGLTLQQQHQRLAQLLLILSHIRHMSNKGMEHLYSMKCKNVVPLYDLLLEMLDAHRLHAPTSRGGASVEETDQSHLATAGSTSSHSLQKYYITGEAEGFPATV
Method in brief: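 VM7Luc4E2 cells (endogenous full-length ER-alpha, stable 4xERE-luciferase) were grown 5 days in phenol red-free medium with charcoal-stripped FBS, then exposed 22 h at 37C to compounds plus 0.1 nM (final) 17beta-estradiol; ONE-Glo luminescence read-out.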

[3] = qHTS assay to identify small molecule phospholipidosis (PLD) inducers (AID 1259344; active = well fitted curve in the direction sought with a large enough effect; an effect the other way counts as inactive or inconclusive)
Method in brief: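 Fluorescent phospholipid staining (LipidTOX Red) measured by automated microscopy in fixed HepG2 cells after 24 h treatment; nuclei counterstained with Hoechst 33342; amiodarone as reference inducer.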

[4] = qHTS assay to identify small molecule HDAC inhibitors (AID 1259364); note: nearly all actives have a fitted effect of over 45% in size; note: potency is the fitted concentration of half-maximal effect; for activity change, negative = inhibition: top concentration of the series differs between compounds
Method in brief: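 Wild-type HCT-116 cells were plated overnight, exposed to compounds for 2 h at 37 °C, then given HDAC-Glo class I/II luminogenic reagent for 30 min at room temperature before luminescence was read.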

[5] = qHTS assay to identify small molecule HDAC inhibitors - cell viability counter screen (AID 1259365); note: nearly all actives have a fitted effect of over 50% in size; note: potency is the fitted concentration of half-maximal effect; for activity change, negative = cytotoxicity: series mostly up to about 92 µM
Method in brief: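 CellTiter-Glo luminescence (30 min, room temperature) reported viability after a 2 h compound exposure at 37 C. Cells: wild-type HCT-116, 1,500 per well, seeded the night before.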

[6] = qHTS assay to identify small molecule agonists of the sonic hedgehog signaling (Shh) pathway - cell viability counter screen (AID 1259366); note: nearly all actives have a fitted effect of over 50% in size; note: potency is the fitted concentration of half-maximal effect
Method in brief: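 Cytotoxicity counter screen: CellTiter-Fluor reagent added after 23 h compound exposure, then 1 h at 37C and fluorescence read. Cells were 3T3 Gli1-Luc, seeded 2,000 per well and dosed 4 h post-plating.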

[7] = qHTS assay to identify small molecule antagonists of the sonic hedgehog signaling (Shh) pathway - cell viability counter screen (AID 1259367); note: nearly all actives have a fitted effect of over 55% in size; note: potency is the fitted concentration of half-maximal effect
Method in brief: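 Using CellTiter-Fluor, viability of Gli1-Luc reporter 3T3 cells is read by fluorescence in the wells used for the Shh luciferase assay. Treatment lasts 23 hr with conditioned medium, then reagent 1 hr at 37C.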

[8] = qHTS assay to identify small molecule agonists of the sonic hedgehog signaling (Shh) pathway (AID 1259368; calls by dose curve; note: nearly all actives have a fitted effect of over 15% in size; note: potency is the fitted concentration of half-maximal effect; for activity change: series mostly up to about 92 µM)
Method in brief: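 NIH/3T3-derived 3T3Gli1-Luc cells carrying a stably integrated Gli1 response element–firefly luciferase reporter were plated, left 4 hr at 37 C, then given compounds in DMSO for 24 hr. Luminescence was read 30 min after adding luciferase reagent.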

[9] = qHTS assay to identify small molecule antagonists of the sonic hedgehog signaling (Shh) pathway (AID 1259369; calls by dose curve; note: nearly all actives have a fitted effect of over 45% in size; note: potency is the fitted concentration of half-maximal effect)
Method in brief: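 NIH/3T3-derived 3T3Gli1-Luc cells with stably integrated Gli1-Luc reporter were preincubated 4hr at 37 C, then given compounds in DMSO plus Shh conditioned medium and incubated 24hr. Firefly luciferase luminescence read after 30min reagent at room temperature.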
% is set by controls: 0 for no effect and ±100 for the full control effect.

O=C(NC(Cc1cc(=O)[nH]c2ccccc12)C(=O)O)c1ccc(Cl)cc1 (configuration not stated)
inactive: Potency [1] | Potency [2] | Potency [3] | Potency [4] | Potency [5] | Potency [6] | Potency [7] | Potency [8] | Potency [9]

CC1CCc2nccnc21 (configuration not stated)
inactive: Potency [1] | Potency [2] | Potency [4] | Potency [5] | Potency [6] | Potency [7] | Potency [8] | Potency [9]

CCN(Cc1cccc(S(=O)(=O)O)c1)c1ccc(C(=C2C=CC(=[N+](CC)Cc3cccc(S(=O)(=O)O)c3)C=C2)c2ccc(O)cc2S(=O)(=O)[O-])cc1
active: Potency [1] 18.6 µM | Potency [2] 16.6 µM | Potency [4] 3.71 µM | Potency [5] 9.32 µM | Potency [6] 16.6 µM | Potency [7] 16.6 µM | Potency [9] 4.67 µM
inactive: Potency [8]

O=C1NC(=O)c2cccc3cccc1c23
inactive: Potency [1] | Potency [2] | Potency [4] | Potency [5] | Potency [6] | Potency [7] | Potency [8] | Potency [9]

Cc1ccc2c(c1[N+](=O)[O-])C(=O)c1ccccc1C2=O
inactive: Potency [1] | Potency [2] | Potency [4] | Potency [5] | Potency [6] | Potency [7] | Potency [8] | Potency [9]

Cc1ccc(N(CC2=NCCN2)c2cccc(O)c2)cc1
inactive: Potency [1] | Potency [2] | Potency [3] | Potency [4] | Potency [5] | Potency [8]

CCO[Si](C)(CCCOCC1CO1)OCC (configuration not stated)
inactive: Potency [1] | Potency [2] | Potency [4] | Potency [5] | Potency [6] | Potency [7] | Potency [8]

CCCCCCCCCCCSCC(=O)O
active: Potency [2] 54.5 µM
inactive: Potency [1] | Potency [4] | Potency [5] | Potency [6] | Potency [7] | Potency [8]

CC(C)C(O)C(C)(C)CO (configuration not stated)
inactive: Potency [1] | Potency [4] | Potency [5] | Potency [6] | Potency [7] | Potency [8] | Potency [9]
active: Potency [2] 9.99 µM

Cc1cccc2sc(N)nc12
inactive: Potency [1] | Potency [2] | Potency [4] | Potency [5] | Potency [6] | Potency [7] | Potency [8] | Potency [9]

CC(C)C1CCC(C(=O)N[C@H](Cc2ccccc2)C(=O)O)CC1 (some centres not stated)
inactive: Potency [1] | Potency [2] | Potency [3] | Potency [4] | Potency [5] | Potency [7] | Potency [8] | Potency [9]

CC(C)CC(O)CC(C)C
inactive: Potency [1] | Potency [2] | Potency [4] | Potency [5] | Potency [6] | Potency [7] | Potency [8] | Potency [9]

CCCc1nc2c(C)cc(-c3nc4ccccc4n3C)cc2n1Cc1ccc(-c2ccccc2C(=O)O)cc1
inactive: Potency [1] | Potency [2] | Potency [3] | Potency [4] | Potency [5] | Potency [8] | Potency [9]

CCCCC[C@H](O)/C=C/[C@H]1[C@H](O)CC(=O)[C@@H]1C/C=C\CCCC(=O)O
inactive: Potency [1] | Potency [2] | Potency [3] | Potency [4] | Potency [5]
active: Potency [8] 10.6 µM | Potency [9] 0.006 µM

CCCCCCCC/C=C\CCCCCCCC(=O)OCCO
active: Potency [9] 36.2 µM
inactive: Potency [1] | Potency [2] | Potency [4] | Potency [5] | Potency [6] | Potency [7] | Potency [8]

CCN(CC)c1cccc(O)c1
inactive: Potency [1] | Potency [2] | Potency [4] | Potency [5] | Potency [6] | Potency [7] | Potency [8] | Potency [9]

O=C(CCS)OCC(COC(=O)CCS)(COC(=O)CCS)COC(=O)CCS
inactive: Potency [1] | Potency [2] | Potency [4] | Potency [5] | Potency [6] | Potency [7] | Potency [8] | Potency [9]

CCCCCCC(O)CCOC(C)=O (configuration not stated)
inactive: Potency [1] | Potency [2] | Potency [4] | Potency [5] | Potency [6] | Potency [7] | Potency [8] | Potency [9]

NC(=O)CCCCC(N)=O
inactive: Potency [1] | Potency [2] | Potency [4] | Potency [5] | Potency [6] | Potency [7] | Potency [8] | Potency [9]

COC1CCC=CO1 (configuration not stated)
inactive: Potency [1] | Potency [2] | Potency [4] | Potency [5] | Potency [6] | Potency [7] | Potency [8] | Potency [9]

CC1=CC[C@@H]2C[C@H]1C2(C)C
inactive: viability change, negative = cytotoxic [1] 1.84% [at 19 µM] | activity change, negative = inhibition [2] 11.8% [at 19 µM] | activity change, negative = inhibition [4] 0.0628% [at 19 µM] | activity change, negative = cytotoxicity [5] -0.126% [at 19 µM] | viability change, negative = cytotoxic [6] -0.75% [at 19 µM] | viability change, negative = cytotoxic [7] -2.9% [at 19 µM] | activity change [8] 0.102% [at 18.9 µM, active compounds read high]

CC(C)N=C=NC(C)C
inactive: Potency [1] | Potency [2] | Potency [4] | Potency [5] | Potency [6] | Potency [7] | Potency [8]

COc1ccc(C2C(=O)c3ccccc3C2=O)cc1
inactive: Potency [1] | Potency [2] | Potency [3] | Potency [5] | Potency [8] | Potency [9]
active: Potency [4] 23.7 µM

CC(C)COC(=O)COc1cc(Cl)c(Cl)cc1Cl
inactive: Potency [1] | Potency [2] | Potency [4] | Potency [5] | Potency [6] | Potency [7] | Potency [8] | Potency [9]

c1ccc(CCCc2ccncc2)cc1
inactive: Potency [1] | Potency [2] | Potency [5] | Potency [6] | Potency [7] | Potency [8] | Potency [9]
active: Potency [4] 27.3 µM

CC1C(C)(C)C2=C(C(=O)CCC2)C1(C)C (configuration not stated)
inactive: Potency [1] | Potency [2] | Potency [4] | Potency [5] | Potency [6] | Potency [7] | Potency [8]

CO[C@@H]1[C@@H](OC)[C@H](C)[C@@](O)(CC(=O)O)O[C@H]1[C@H](C)[C@H]1O[C@@]2(CC[C@@](C)([C@H]3CC[C@@](C)([C@@H]4O[C@@H]([C@H]5O[C@](C)(O)[C@H](C)C[C@@H]5C)C[C@@H]4OC4C[C@H](OC)[C@@H](OC)[C@H](C)O4)O3)O2)C[C@H](O)[C@H]1C (some centres not stated)
active: Potency [1] 1.68 µM | Potency [2] 11.9 µM | Potency [6] 4.22 µM | Potency [7] 3.76 µM | Potency [9] 0.211 µM
inactive: Potency [3] | Potency [5] | Potency [8]
